Test results: the supplement of paper PMC6897291

Experiments:
RIVA [1] = experiment: growth inhibition by drug plus 177Lu-lilotomab satetraxetan (1 - RLU/untreated control) (fraction); higher = stronger inhibition; conditions: 177Lu-lilotomab satetraxetan 0.5 ug/ml
Procedure, shortened: (§1)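 Plates pre-printed with the Selleck Cambridge Cancer Compound library at 10/100 nM (RIVA) or 10/1,000 nM (U-2932) received 3,000 cells/well. These cells had been washed after 18 h untreated or with a radiolabelled anti-CD37 antibody conjugate (~600 MBq/mg; 0.5 µg/ml RIVA, 1 µg/ml U-2932). Growth inhibition was obtained from RealTime-Glo luminescence in relation to untreated no-drug wells. Each daily read from day 3, taken after 1 h at 37°C, was converted as 1 − RLU/mean of 48 such wells per plate.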

U-2932 [2] = experiment: growth inhibition by drug alone (1 - RLU/untreated control) (fraction); higher = stronger inhibition; conditions: 177Lu-lilotomab satetraxetan 0 ug/ml
Procedure, shortened: as §1

RIVA [3] = experiment: as above; conditions: 177Lu-lilotomab satetraxetan 0 ug/ml
Procedure, shortened: as §1

U-2932 [4] = experiment: growth inhibition by drug plus 177Lu-lilotomab satetraxetan (1 - RLU/untreated control) (fraction); higher = stronger inhibition; conditions: 177Lu-lilotomab satetraxetan 1 ug/ml
Procedure, shortened: as §1

Row | Compound | growth inhibition by drug plus 177Lu-lilotomab satetraxetan (RIVA [1]; 100 nM, time (day): 5) | growth inhibition by drug plus 177Lu-lilotomab satetraxetan (RIVA [1]; 100 nM, time (day): 6) | growth inhibition by drug alone (U-2932 [2]; 10 nM, time (day): 3) | growth inhibition by drug alone (U-2932 [2]; 10 nM, time (day): 4) | growth inhibition by drug alone (U-2932 [2]; 10 nM, time (day): 5) | growth inhibition by drug alone (U-2932 [2]; 10 nM, time (day): 6) | growth inhibition by drug alone (U-2932 [2]; 1000 nM, time (day): 3) | growth inhibition by drug alone (U-2932 [2]; 1000 nM, time (day): 4) | growth inhibition by drug alone (U-2932 [2]; 1000 nM, time (day): 5) | growth inhibition by drug alone (U-2932 [2]; 1000 nM, time (day): 6) | growth inhibition by drug alone (RIVA [3]; 10 nM, time (day): 3) | growth inhibition by drug alone (RIVA [3]; 10 nM, time (day): 4) | growth inhibition by drug alone (RIVA [3]; 10 nM, time (day): 5) | growth inhibition by drug alone (RIVA [3]; 10 nM, time (day): 6) | growth inhibition by drug alone (RIVA [3]; 100 nM, time (day): 3) | growth inhibition by drug alone (RIVA [3]; 100 nM, time (day): 4) | growth inhibition by drug alone (RIVA [3]; 100 nM, time (day): 5) | growth inhibition by drug alone (RIVA [3]; 100 nM, time (day): 6) | growth inhibition by drug plus 177Lu-lilotomab satetraxetan (U-2932 [4]; 10 nM, time (day): 3) | growth inhibition by drug plus 177Lu-lilotomab satetraxetan (U-2932 [4]; 10 nM, time (day): 4) | growth inhibition by drug plus 177Lu-lilotomab satetraxetan (U-2932 [4]; 10 nM, time (day): 5) | growth inhibition by drug plus 177Lu-lilotomab satetraxetan (U-2932 [4]; 10 nM, time (day): 6) | growth inhibition by drug plus 177Lu-lilotomab satetraxetan (U-2932 [4]; 1000 nM, time (day): 3) | growth inhibition by drug plus 177Lu-lilotomab satetraxetan (U-2932 [4]; 1000 nM, time (day): 4) | growth inhibition by drug plus 177Lu-lilotomab satetraxetan (U-2932 [4]; 1000 nM, time (day): 5) | growth inhibition by drug plus 177Lu-lilotomab satetraxetan (U-2932 [4]; 1000 nM, time (day): 6) | growth inhibition by drug plus 177Lu-lilotomab satetraxetan (RIVA [1]; 10 nM, time (day): 3) | growth inhibition by drug plus 177Lu-lilotomab satetraxetan (RIVA [1]; 10 nM, time (day): 4) | growth inhibition by drug plus 177Lu-lilotomab satetraxetan (RIVA [1]; 10 nM, time (day): 5) | growth inhibition by drug plus 177Lu-lilotomab satetraxetan (RIVA [1]; 10 nM, time (day): 6) | growth inhibition by drug plus 177Lu-lilotomab satetraxetan (RIVA [1]; 100 nM, time (day): 3) | growth inhibition by drug plus 177Lu-lilotomab satetraxetan (RIVA [1]; 100 nM, time (day): 4)
1 | CCc1ccc(CCOc2ccc(CC3SC(=O)NC3=O)cc2)nc1 (stereo not drawn) [Pioglitazone (Actos)] | 0.498 | 0.506 |  |  |  |  |  |  |  |  |  |  |  |  |  |  |  |  |  |  |  |  |  |  |  |  |  |  |  |  |  | 
2 | Cc1c(C(=O)Nc2ccc(N3C[C@@H](C)O[C@@H](C)C3)nc2)cccc1-c1ccc(OC(F)(F)F)cc1 [LDE225 (NVP-LDE225, Erismodegib)] | 0.482 | 0.47 | 0.0297 | 0.0258 | -0.0417 | -0.121 | -0.0141 | 0.0478 | 0.023 | -0.177 | -0.0165 | -0.00347 | -0.0773 | -0.419 | -0.213 | -0.137 | -0.143 | -0.258 | 0.00969 | 0.0196 | 0.033 | 0.15 | -0.0204 | 0.153 | 0.159 | 0.189 | 0.366 | 0.504 | 0.517 | 0.547 | 0.384 | 0.483
3 | CCc1cc(Nc2nccc(-c3c(-c4ccc(OC)c(C(=O)Nc5c(F)cccc5F)c4)nc4ccccn34)n2)c(OC)cc1N1CCC(N2CCN(S(C)(=O)=O)CC2)CC1 | 0.481 | 0.461 | 0.0467 | -0.0848 | -0.0609 | -0.106 | -0.14 | -0.0216 | -0.0601 | -0.147 | 0.0601 | -0.0266 | -0.11 | -0.339 | 0.205 | 0.0778 | 0.0473 | -0.0711 | -0.00397 | 0.0169 | 0.0318 | 0.0887 | -0.153 | 0.0173 | 0.00224 | -0.0976 | 0.374 | 0.514 | 0.532 | 0.545 | 0.381 | 0.455
4 | CN1CCN(c2cccc(Nc3nc4c(-c5ccc(S(C)(=O)=O)cc5)cccn4n3)c2)CC1 | 0.425 | 0.401 | 0.0344 | 0.0428 | 0.0368 | 0.113 | 0.028 | 0.0442 | 0.0461 | 0.102 | -0.0335 | -0.0683 | -0.203 | -0.505 | -0.0314 | -0.0426 | -0.0675 | -0.155 | 0.0292 | 0.0656 | 0.062 | 0.17 | -0.0239 | 0.0604 | 0.101 | 0.21 | 0.369 | 0.484 | 0.496 | 0.524 | 0.396 | 0.419
5 | Nc1nc2[nH]cc(CCc3ccc(C(=O)N[C@@H](CCC(=O)O)C(=O)O)cc3)c2c(=O)[nH]1 [Pemetrexed] | 0.436 | 0.408 | -0.0147 | -0.0188 | -0.0965 | -0.27 | 0.905 | 0.948 | 0.965 | 0.974 | -0.121 | -0.198 | -0.281 | -0.489 | -0.293 | -0.377 | -0.377 | -0.54 | -0.058 | -0.0226 | 0.000411 | 0.0568 | 0.893 | 0.951 | 0.97 | 0.979 | 0.279 | 0.458 | 0.483 | 0.497 | 0.325 | 0.44
6 | N#Cc1ccc(COC[C@H]2O[C@@H](n3c(NCc4ccc(Cl)c(Cl)c4)nc4c(N)ncnc43)[C@H](O)[C@@H]2O)cc1 | 0.557 | 0.551 | 0.115 | 0.0829 | -0.00792 | -0.0103 | 0.0695 | 0.0449 | -0.0886 | -0.0586 | -0.00484 | -0.0139 | -0.22 | -0.465 | -0.367 | -0.326 | -0.323 | -0.395 | -0.0128 | 0.0586 | 0.0723 | 0.037 | 0.12 | 0.128 | 0.109 | 0.165 | 0.498 | 0.574 | 0.59 | 0.586 | 0.472 | 0.543
7 | CCn1c(-c2nonc2N)nc2c(C#CC(C)(C)O)ncc(OC[C@H]3CCCNC3)c21 | 0.42 | 0.413 | 0.0651 | 0.0169 | -0.0977 | -0.22 | 0.654 | 0.769 | 0.826 | 0.861 | 0.0369 | -0.0639 | -0.133 | -0.326 | -0.134 | -0.204 | -0.217 | -0.34 | -0.0148 | 0.000859 | -0.00972 | 0.0167 | 0.596 | 0.736 | 0.792 | 0.836 | 0.28 | 0.464 | 0.475 | 0.494 | 0.315 | 0.41
8 | C=CC(=O)Nc1cccc(Oc2nc(Nc3ccc(N4CCN(C)CC4)cc3OC)ncc2Cl)c1 | 0.299 | 0.321 | -0.0921 | -0.0614 | -0.0383 | 0.12 | 0.122 | 0.0694 | 0.0278 | 0.0218 | -0.189 | -0.196 | -0.216 | -0.258 | -0.151 | -0.238 | -0.251 | -0.328 | -0.102 | -0.073 | -0.0211 | 0.138 | 0.163 | 0.104 | 0.0972 | 0.216 | 0.397 | 0.494 | 0.517 | 0.516 | 0.215 | 0.265
9 | COc1ccc(COc2cc3oc(=O)c4cc(C(C)O)ccc4c3cc2OC)cc1 (stereo not drawn) [Palomid 529] | 0.454 | 0.453 | 0.0334 | 0.0194 | -0.0368 | -0.114 | -0.0247 | 0.00321 | -0.0394 | -0.242 | 0.0296 | 0.0604 | -0.0136 | -0.281 | -0.0737 | -0.0625 | -0.0557 | -0.118 | -0.0294 | 0.00126 | 0.0363 | 0.0704 | -0.0939 | 0.0227 | 0.013 | 0.0753 | 0.337 | 0.478 | 0.494 | 0.503 | 0.321 | 0.445
10 | CC(C)n1c(/C=C/C(O)CC(O)CC(=O)O)c(-c2ccc(F)cc2)c2ccccc21 (stereo not drawn) [Fluvastatin sodium (Lescol)] | 0.53 | 0.525 | 0.0449 | -0.0165 | -0.0177 | 0.0304 | -0.0194 | -0.0389 | -0.0543 | 0.0255 | -0.148 | -0.159 | -0.189 | -0.293 | -0.27 | -0.311 | -0.385 | -0.508 | -0.0533 | 0.0114 | 0.0651 | 0.148 | 0.00838 | 0.0135 | 0.0456 | 0.221 | 0.511 | 0.544 | 0.565 | 0.555 | 0.516 | 0.511
11 | O=c1cc(N2CCOCC2)oc2c(-c3cccc4c3sc3ccccc34)cccc12 | 0.523 | 0.529 | 0.114 | 0.0778 | -0.0783 | -0.126 | 0.206 | 0.176 | 0.0314 | -0.00386 | 0.21 | 0.183 | 0.173 | -0.0317 | -0.363 | -0.241 | -0.261 | -0.43 | 0.0719 | 0.131 | 0.166 | 0.2 | 0.312 | 0.318 | 0.34 | 0.421 | 0.597 | 0.621 | 0.62 | 0.635 | 0.447 | 0.499
12 | COc1c(C)cnc(Cn2cnc3c(Cl)nc(N)nc32)c1C | 0.584 | 0.597 | 0.137 | 0.0945 | 0.017 | -0.0336 | 0.935 | 0.979 | 0.986 | 0.987 | -0.00355 | 0.0266 | -0.0608 | -0.277 | 0.0172 | 0.0454 | 0.0061 | -0.105 | -0.00351 | 0.0579 | 0.0581 | 0.132 | 0.949 | 0.985 | 0.988 | 0.989 | 0.511 | 0.587 | 0.6 | 0.607 | 0.471 | 0.569
13 | Cn1cncc1[C@@](N)(c1ccc(Cl)cc1)c1ccc2c(c1)c(-c1cccc(Cl)c1)cc(=O)n2C [Tipifarnib (Zarnestra)] | 0.511 | 0.536 | 0.0908 | 0.0396 | 0.00741 | -0.0584 | 0.757 | 0.8 | 0.836 | 0.863 | -0.055 | -0.241 | -0.428 | -0.678 | -0.0203 | -0.124 | -0.267 | -0.517 | 0.0185 | 0.0674 | 0.106 | 0.1 | 0.777 | 0.805 | 0.847 | 0.882 | 0.37 | 0.421 | 0.452 | 0.489 | 0.482 | 0.521
14 | CC(C)Oc1cc(Nc2nc(N[C@@H](C)c3ccc(F)cn3)ncc2Cl)n[nH]1 | 0.57 | 0.574 | 0.14 | 0.0983 | -0.0668 | -0.0699 | 0.0367 | 0.0436 | -0.032 | -0.0869 | 0.0887 | 0.104 | 0.0671 | -0.147 | -0.29 | -0.178 | -0.215 | -0.331 | 0.116 | 0.157 | 0.213 | 0.262 | 0.11 | 0.174 | 0.221 | 0.323 | 0.626 | 0.642 | 0.679 | 0.662 | 0.487 | 0.557
